Most compounds without a hit are left out; they make up all but 3.3% or so of the library.
Sm TGR inh = blocks Schistosoma mansoni thioredoxin glutathione reductase | purified TGR, DTNB reduction, TNB absorbance 405 nm | Q962Y6 | 360,000 compounds, 3% hits | Potency, µM (doses to about 114 µM), without a hit: at the highest dose activity change, negative = inhibition, usual class: inhibitors | AID 485364; also: nearly all actives have a fitted effect of over 60% in size
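TGR 20 nM + NADPH 100 uM (dispensed conc.), cpd preinc 15 min RT; start with NADPH (500 uM addition) then DTNB (15 mM addition). Kinetic TNB absorbance, 405 nm filter. Four-parameter Hill fit across titration.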
AmpC no deterg = AmpC beta-lactamase inhibition without detergent; 330,000 compounds, 0.52% hits; P00811; Potency, µM (titrated, usually from 57.1 µM), for the others: top-dose activity change, negative = inhibition, most hits filed as inhibitors; AmpC nitrocefin hydrolysis, absorbance 480 nm, 0.0001% Triton; AID 485341;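 also: plate controls were no compound for no effect and no enzyme for full effect; nearly all actives have a fitted effect of over 20% in size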
Target sequence (P00811 whole entry, looked up): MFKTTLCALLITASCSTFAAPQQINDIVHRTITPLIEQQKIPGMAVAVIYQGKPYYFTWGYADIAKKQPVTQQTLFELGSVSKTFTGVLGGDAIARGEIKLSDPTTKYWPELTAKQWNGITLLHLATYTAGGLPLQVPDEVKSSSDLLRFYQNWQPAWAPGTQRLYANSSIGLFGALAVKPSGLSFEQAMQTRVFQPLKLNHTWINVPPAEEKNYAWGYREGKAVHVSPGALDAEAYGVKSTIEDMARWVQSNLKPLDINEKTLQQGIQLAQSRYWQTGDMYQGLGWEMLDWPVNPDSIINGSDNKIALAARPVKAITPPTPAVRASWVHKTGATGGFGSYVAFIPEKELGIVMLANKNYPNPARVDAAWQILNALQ
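20 mM phosphate pH 7.0 + 0.01% (detergent screen) or 0.0001% Triton X-100; 5.3 nM AmpC reagent; cpd preinc 15 min RT; nitrocefin (800 uM stock) to start; A480 q20 s × 4 min; Activity was normalised to no-enzyme and no-compound control wells.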
AmpC inh detg = inhibitors of E. coli AmpC beta-lactamase with detergent. P00811. AmpC hydrolysis of nitrocefin, absorbance 480 nm, 0.01% Triton. Potency, µM (highest dose often 114 µM), inactives show top-dose activity change, negative = inhibition, actives largely listed as inhibitors. 370,000 compounds, 0.041% hits. AID 485294;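 also: 0% = no-compound wells and -100% = no-enzyme wells; nearly all actives have a fitted effect of over 25% in size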
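20 mM phosphate pH 7.0 + 0.01% (detergent screen) or 0.0001% Triton X-100; 5.3 nM AmpC reagent; cpd preinc 15 min RT; nitrocefin (800 uM stock) to start; A480 q20 s × 4 min; Activity was normalised to no-enzyme and no-compound control wells.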
* = called active by the depositor; ? = inconclusive; . = not tested or not shown; [ ] = dose if it differs, or a comment. Calls follow the shape of the dose curve; as a rule, active = well fitted curve in the direction sought with a large enough effect; inconclusive = small, poorly fitted or top-dose-only effect, or another doubt; inactive = no such curve, though single readings can be large; an effect the other way counts as inactive or inconclusive. Unless noted, % is scaled to controls: 0 for no effect and ±100 for the full control effect; potency is read from the fitted curve at half-maximal effect.

SMILES	Sm TGR inh	AmpC no deterg	AmpC inh detg
Cc1ccc(-c2c(C#N)c(N)nc3c2CCCC3)o1	25.1µM*	-2.2%	0.4%
Cc1ccc(C)n1-c1sc2c(c1C(=O)O)CCCC2	0.0%	-43.9%	?
CC1CCN(C2CC(=O)N(c3ccc(Br)cc3Br)C2=O)CC1 (stereo unspecified)	20µM*	35.0%	-9.2%
O=C(O)c1ccc(N2C(=O)CC(N3CCC(c4nc5ccccc5[nH]4)CC3)C2=O)cc1 (stereo unspecified)	22.4µM*	-15.7%	-1.2%
C#CCOCCOCCOCCNc1nc(N2CCN(C(=O)[C@H](CCC(=O)O)n3cc(C(N)CC(C)C)nn3)CC2)nc(N2CCN(C(=O)[C@H](CCC(=O)O)n3cc(C(N)[C@H](C)CC)nn3)CC2)n1 (stereo partly specified)	31.6µM*	145.3%	-5.4%
O=C(NC(=S)Nc1ccccc1Cl)c1csnn1	22.4µM*	-35.4%	-10.7%
Oc1ccc(/C=N/Nc2ccc(Cl)nn2)c(O)c1O	14.1µM*	-22.3%	0.7%
O=C1ON=C(c2ccccc2)/C1=C/c1ccccc1	?	-32.5%	-11.0%
CCC(C)(C)n1nnnc1C(c1ccc(O)c(OC)c1)N1CCN(c2nc3ccccc3s2)CC1 (stereo unspecified)	0.708µM*	70.7%	?
COc1ccc(C(=O)NC(=S)Nc2ccc([N+](=O)[O-])cc2C)cc1OC	3.2%	?	1.5%
Cc1cccn2c(=O)c(/C=C(\C#N)C(N)=O)c(N3CCN(c4ccccc4)CC3)nc12	-8.6%	35.9%	-2.7%
COc1cccc(OCC(=O)NNC(=O)C(=O)Nc2cccc(C)c2)c1	-9.5%	-47.4%	-1.1%
CO[C@@]1(NC(=O)C2SC(=C(C(N)=O)C(=O)O)S2)C(=O)N2C(C(=O)O)=C(CSc3nnnn3C)CS[C@@H]21 (stereo partly specified)	39.8µM*	7.08µM*	17.8µM*
COc1ccc(-c2cn3c(n2)sc2cc(C(=O)NCCc4ccccc4)ccc23)cc1	-10.0%	.	0.4%
CCOC(=O)c1c(C)oc2c1c1c(c3ccccc32)OCN(Cc2cccnc2)C1	0.355µM*	127.9%	7.7%
COc1cc(Cl)c(C)cc1NC(=O)CSc1cc(=O)n(C)c2cc(Cl)ccc12	-1.8%	.	0.4%
O=C(COc1ccc(Cl)cc1Br)Nc1ccncc1	-0.1%	-16.9%	-11.9%
CCOc1cc(C2CC(=O)NC(SCC)=C2C#N)ccc1O (stereo unspecified)	-16.0%	-3.2%	-10.7%
Cc1nn(-c2ccc(F)cc2)c(Cl)c1/C=N/NC(=O)c1ccc(O)cc1	-2.9%	-58.0%	-2.3%
C/C(CC(=O)Nc1ccc2c(c1)OCO2)=N\NC(=O)c1ccc(N)cc1	39.8µM*	77.5%	2.7%
Cc1cc(-c2ccc3ccccc3c2)n2ncnc2n1	-1.7%	-2.5%	-10.7%
O=C(O)/C=C/c1ccc([N+](=O)[O-])o1	28.2µM*	-13.8%	-1.9%
COc1cccc(NC(=O)CCNS(=O)(=O)c2ccc(Br)s2)c1	-0.9%	-32.8%	-9.4%
C=CCOC(=O)C1=C(C)NC(C)=C(C(=O)OCC=C)C1c1cn(-c2ccccc2)nc1-c1ccco1	-0.5%	15.8µM*	?
O=C(O)C1Nc2c(cccc2C(F)(F)F)C2C=CCC12 (stereo unspecified)	1.41µM*	-39.5%	-5.7%
SMILES	Sm TGR inh	AmpC no deterg	AmpC inh detg
Cc1ccccc1/C=N/Nc1nc2ccccc2c(=O)n1O	-0.9%	-20.8%	-1.5%
C/C=C/C=C\C(=O)Nc1cccc(C2=NOC3(C2)C[C@@H](C(N)=O)N(C(=O)c2cc([N+](=O)[O-])cc([N+](=O)[O-])c2)C3)c1 (stereo partly specified)	3.55µM*	80.0%	2.8%
O=C(Nc1ccccc1)C1=C[C@@H](c2coc3ccccc3c2=O)C[C@@H](OCCCCO)O1	-21.0%	85.4%	12.6%
O=C1CCCC2=C1C1O[C@](CCCCN3C(=O)c4ccccc4C3=O)(Cc3ccccc31)O2	-8.5%[22.9 µM]	-37.2%[11.4 µM]	-2.0%[22.9 µM]
O=C(COc1ccc(Cl)cc1)Nc1cccc(S(=O)(=O)NCc2ccco2)c1	-12.6%	-35.0%	-1.3%
CCOC(=O)c1c(C)oc2c1c(C(c1cccnc1)N1CCOCC1)c(O)c1ccccc12 (stereo unspecified)	1.26µM*	97.7%	-2.4%
Cn1c(=O)c([N+](=O)[O-])c(Cl)c2ccccc21	0.447µM*	-19.0%	?
O=C(CN1C(=O)C2CCCCN2c2ccc(C(=O)N3CCCC3)cc21)NCc1ccc(F)cc1 (stereo unspecified)	8.4%	.	11.2%
Nc1c2c(nc3sc4c(c13)CCCC4)CCCCC2	-14.0%	3.98µM*	-0.9%
CCCCNS(=O)(=O)c1ccc(Br)cc1N1CCC[C@H]1CO	.	-2.5%	.
CCOc1cc(-c2ccc(OC(=O)c3ccc(Cl)cc3)c(OC)c2)cc(=O)c2c(C)oc(C)c12	0.6%	.	-4.0%
Cn1c(=O)n(C)c2cc(N3CCOCC3)c(NC(=O)c3ccccc3Br)cc21	-12.7%	.	-0.3%
COc1ccc(C(=O)CSc2nnc(-c3cnccn3)n2Cc2ccco2)cc1	35.5µM*	68.6%	-10.2%
Cc1nccn1-c1c([N+](=O)[O-])c(=O)n(C)c2ccccc12	-16.5%	-13.3%	5.2%
CCOC(=O)CCCCC(=O)c1[nH]c(=O)[nH]c1CSCCO	-16.3%	-18.6%	-6.8%
O=C(COc1ccc(F)cc1)N1CCCCCCC1	-8.5%	-6.1%	-3.6%
COC(=O)[C@@H]1Cc2c([nH]c3ccccc23)C(C)(C)N1C(=O)CCl	31.6µM*	-4.0%	-4.7%
CC1CCCN(CC(=O)Nc2ccc(S(=O)(=O)N3CCCC3)cc2)C1 (stereo unspecified)	-10.4%	-11.6%	-13.1%
CCOc1ccc(C(=O)NCc2ccncc2)cc1	14.0%	-18.3%	-17.7%
O=C(NCc1ccccc1)C1=C[C@H](c2coc3ccccc3c2=O)C[C@H](OCCCCO)O1	-17.4%	79.9%	7.9%
Cc1ccc(/C=C2/C(=O)ON=C2c2ccccc2)o1	5.01µM*	-45.3%	-13.4%
COc1cc2c(cc1NC(=O)CSc1ccccc1)oc1ccccc12	4.9%	-47.3%	-11.0%
COc1ccc(C2=NN(C(=O)c3ccccc3)C(c3ccc(OC)c(OC)c3)C2)c(O)c1 (stereo unspecified)	4.8%	-14.6%	1.0%
CCOc1nc(Nc2ccc(OC)cc2OC)nc(OCC)n1	0.0%	8.2%	2.7%
Cc1ccc(NC(=O)C(Cc2ccccc2)n2cccc2)cc1C (stereo unspecified)	-0.5%	.	2.7%
SMILES	Sm TGR inh	AmpC no deterg	AmpC inh detg
CC(C)CN1CCN(Cc2cnc(N3CCOCC3)s2)CC1CCO (stereo unspecified)	2.3%	-1.4%	5.0%
COCCN=c1scc(-c2ccccc2)n1/N=C/c1c[nH]c2ccccc12	-7.5%	26.1%	-11.0%
CCCc1cc(=O)[nH]c(SCC(=O)N2N=C(c3ccc(Cl)cc3)CC2c2ccco2)n1 (stereo unspecified)	1.5%	-15.0%	-1.5%
C=CCn1c(=O)c(C(C)=O)cn(N(C)c2ncc(C(F)(F)F)cc2Cl)c1=O	2.9%	66.7%	-9.5%
CCCOc1ccc(N2C(=O)CC(SCCc3nc4ccccc4[nH]3)C2=O)cc1 (stereo unspecified)	-12.7%[57.1 µM]	-19.2%	-2.3%
CC(C)(C)NC(=O)C(c1ccc(O)cc1)N(Cc1ccco1)C(=O)CCC(=O)Nc1ccccn1 (stereo unspecified)	-10.2%	-22.9%	-5.4%

Assay outcomes as filed in PubChem BioAssay.
